{"source": "PubChem BioAssay (Tox21)", "note": "Values joined by “and” are separate entries in the source; they are usually repeats but may differ in a detail not shown here. Identical values can stand only once. Records with an inconclusive call do not appear. Where a call stands in place of a potency, no number is given. Where a structure was tested more than once in an assay, its records may differ in their call. Active and inactive are the calls of the source. The call rests on the fitted dose curve; in most records, active means well fitted activation curve with a large enough effect in the repeat runs; inconclusive means weak or mixed curves; inactive means flat fitted curve, though single readings scatter. Potency means the concentration at half of the fitted maximal effect."}
{"assay": "A CellTox Green Cytotoxicity Assay to monitor cytotoxicity in HepG2 cells - 24 hour (AID 1224878); further: nearly all actives have a fitted effect of over 45% in size", "details": "CellTox Green fluorescence; series mostly up to 76.8 µM", "text": "National Center for Advancing Translational Sciences [NCATS]\nNIH Chemical Genomics Center [NCGC]\nU.S. Environmental Protection Agency [EPA]\nNational Institutes of Environmental Health Sciences [NIEHS]\nNational Toxicology Program [NTP]\nCell-based models are critical for drug discovery. Determining the natural cytotoxic effects resulting from test compounds is an essential research activity. A CellTox Green Cytotoxicity Assay to monitor cytotoxicity in real time of continues cell culture during 40 hours of the compound treatment was used to screen Tox21 10K library compounds in HepG2 cells. CellTox Green Cytotoxicity Assay is a nonlytic, homogeneous, biofluorescent method to measure cytotoxicity in cell culture after experimental manipulation. The assay system uses a proprietary asymmetric cyanine dye that is excluded from viable cells but preferentially stains the dead cell's DNA. […] Viable cells produce no appreciable increases in fluorescence. Therefore, the fluorescence signal produced by the binding interaction with dead cell DNA is proportional to cytotoxicity.\nThe mixture of HepG2 cell suspension and reagents were dispensed at 600cells/6 ul/well in 1536-well tissue culture treated black solid bottom plates using a Multidrop dispenser. After the assay plates were incubated at a 37 C/5% CO2 incubator for 5 hours, 23 nL of compounds dissolved in DMSO, positive and negative controls was transferred to the assay plate by a pintool work station. The plates were incubated at 37 C for 40 hours. The fluorescence intensity were measured at 0h, 8h, 16h, 24h, 32h and 40h time points using ViewLux plate reader during compound treatment."}
{"smiles": "CC(C)(OOC(C)(C)c1ccccc1)c1ccccc1", "Potency": "inactive"}
{"smiles": "C[C@]12CCC(=O)C[C@@H]1CC[C@@H]1[C@@H]2CC[C@]2(C)[C@@H](O)CC[C@@H]12", "Potency": "inactive"}
{"smiles": "c1nc[nH]n1", "Potency": "inactive"}
{"smiles": "Nc1ccc(-c2ccccc2)cc1", "Potency": "inactive"}
{"smiles": "C=CC(=O)OCCO", "Potency": "inactive"}
{"smiles": "CCN(CC)C(=O)SCc1ccc(Cl)cc1", "Potency": "inactive"}
{"smiles": "CNC(=O)N(C)c1nnc(C(C)(C)C)s1", "Potency": "inactive"}
{"smiles": "c1ccc(NNc2ccccc2)cc1", "Potency": "inactive"}
{"smiles": "O=C(NC(=O)c1c(F)cccc1F)Nc1ccc(Cl)cc1", "Potency": "inactive"}
{"smiles": "NC(=S)Nc1ccccc1", "Potency": "49.8 µM (active) and inactive"}
{"smiles": "O=[N+]([O-])c1cccc2ccccc12", "Potency": "inactive"}
{"smiles": "CNC(=O)Oc1cccc2c1OC(C)(C)O2", "Potency": "inactive"}
{"smiles": "CCCCC(CC)COC(=O)Cl", "note": "(stereo not given)", "Potency": "inactive"}
{"smiles": "O=c1oc2ccccc2c(O)c1C(CC(O)c1ccc(-c2ccc(Br)cc2)cc1)c1ccccc1", "note": "(stereo not given)", "Potency": "inactive"}
{"smiles": "CC1(C)C(C=C(Cl)Cl)C1C(=O)OC(C#N)c1cccc(Oc2ccccc2)c1", "note": "(stereo not given)", "Potency": "inactive"}
{"smiles": "O=C1C=CC(=O)C=C1", "Potency": "inactive"}
{"smiles": "COP(=S)(OC)Oc1ccc([N+](=O)[O-])cc1", "Potency": "inactive"}
{"smiles": "COP(=S)(OC)Oc1cc(Cl)c(Cl)cc1Cl", "Potency": "inactive"}
{"smiles": "O=[N+]([O-])c1ccc(O)c([N+](=O)[O-])c1", "Potency": "inactive"}
{"smiles": "ClC1C(Cl)C(Cl)C(Cl)C(Cl)C1Cl", "note": "(stereo not given)", "Potency": "inactive and 43.6 µM (active)"}
{"smiles": "CCCCCCCCOC(=O)c1ccccc1C(=O)OCCCCCCCC", "Potency": "inactive"}
{"smiles": "C=CCc1ccc(OC)cc1", "Potency": "inactive"}
{"smiles": "O=C(O)CC[N+](=O)[O-]", "Potency": "inactive"}
{"smiles": "CCOCN(C(=O)CCl)c1c(C)cccc1CC", "Potency": "inactive"}
{"smiles": "C#C[C@]1(O)CC[C@H]2[C@@H]3CCC4=CC(=O)CC[C@]4(C)[C@H]3CC[C@@]21C", "Potency": "inactive"}
{"smiles": "Brc1ccc(Oc2cc(Br)c(Br)cc2Br)c(Br)c1", "Potency": "inactive"}
{"smiles": "Nc1c(Cl)cc([N+](=O)[O-])cc1Cl", "Potency": "inactive"}
{"smiles": "CCOP(=S)(OCC)O/N=C(\\C#N)c1ccccc1", "Potency": "inactive"}
{"smiles": "Cc1cccc(N)c1N", "Potency": "inactive"}
{"smiles": "CC(C)N(C(=O)SCC(Cl)=C(Cl)Cl)C(C)C", "Potency": "inactive"}
{"smiles": "CCC(=O)O[C@H]1CC[C@H]2[C@@H]3CCC4=CC(=O)CC[C@]4(C)[C@H]3CC[C@]12C", "Potency": "43.6 µM (active)"}
{"smiles": "CCCCCCCCCCCOC(=O)c1ccccc1C(=O)OCCCCCCCCCCC", "Potency": "inactive"}
{"smiles": "CCOc1cc(C=O)ccc1O", "Potency": "inactive"}
{"smiles": "COc1ccc(C=O)cc1", "Potency": "inactive"}
{"smiles": "CCCCNC(=O)n1c(NC(=O)OC)nc2ccccc21", "Potency": "inactive"}
{"smiles": "N#Cc1cc(Br)c(O)c(Br)c1", "Potency": "inactive"}
{"smiles": "CC(C)Oc1cc(-n2nc(C(C)(C)C)oc2=O)c(Cl)cc1Cl", "Potency": "inactive"}
{"smiles": "O=P(O)(O)CCCl", "Potency": "inactive"}
{"smiles": "CCC(C)c1cc([N+](=O)[O-])cc([N+](=O)[O-])c1O", "note": "(stereo not given)", "Potency": "inactive"}
{"smiles": "NNC(=S)NN", "Potency": "inactive"}
